# Unmarked numbers belong to inactive results. Results filed as inconclusive are left out. A call without a number means that no potency is given here. The source made the active and inactive calls. Unless noted, the call rests on the fitted dose curve.
# Columns and labels:
# [1] = Nuclear factor erythroid 2-related factor 2/antioxidant responsive element (Nrf2/ARE) small molecule agonists: luciferase reporter gene qHTS assay in human keratinocytes (AID 1919969); further: nearly all actives have a fitted effect of over 35% in size; further: potency means the concentration at half of the fitted maximal effect
# [2] = target: Gonadotropin-releasing hormone receptor (Homo sapiens) (UniProt P30968); assay: Human gonadotropin-releasing hormone receptor (GnRHR) small molecule agonists, calcium flux assay in GnRHR-HEK293 cells (AID 1920063); further: nearly all actives have a fitted effect of over 35% in size
# How it was run: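 Stable human GnRHR HEK293 line. 18 h plating, then calcium dye for 1 h at 37 C. Agonist-mode compound addition from DMSO stocks; fluorescence monitored 3 min.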
# [3] = target: KiSS-1 receptor (Homo sapiens) (UniProt Q969F8); assay: Human kisspeptin (KISS1R) small molecule agonists, calcium flux assay in KISS1R-HEK293 cells (AID 1920064; active means well fitted activation curve with a large enough effect in the repeat runs; further: potency means the concentration at half of the fitted maximal effect)
# How it was run: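 After overnight (18 h) culture at 37 C/5% CO2, human KISS1R-HEK293 cells received calcium dye for 1 h, then test compound; emission at 540 nm (excitation 480 nm) was tracked for 3 min.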
# [4] = p53 small molecule agonists, cell-based qHTS assay with human liver microsomes: qHTS cell viability counter screen (AID 1963579); further: nearly all actives have a fitted effect of over 45% in size; further: potency means the concentration at half of the fitted maximal effect
# How it was run: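 HLM-supplemented (0.5 mg/mL final) and NADPH-supplemented (0.5 mg/mL final) p53RE-bla cultures, 4,000 cells per well, were dosed with compounds in DMSO for 16 h at 37 C; luminescent ATP detection (CellTiter-Glo, 30 min, room temperature) quantified surviving cells.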
# [5] = p53 small molecule agonists, cell-based qHTS assay with rat liver microsomes: qHTS cell viability counter screen (AID 1963580); further: nearly all actives have a fitted effect of over 45% in size
# How it was run: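 Cytotoxicity counter screen: intracellular ATP measured by CellTiter-Glo luminescence in the same wells as the beta-lactamase reporter read, on HCT-116 p53RE-bla cells exposed 16 h at 37 C to compounds with rat liver microsomes and NADPH, each 0.5 mg/mL final.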
# [6] = cAMP Responsive Elements (CRE) small molecule antagonists, cell-based qHTS assay (AID 1963591; active means well fitted inhibition curve with a large enough effect in the signal ratio in the repeat runs, not every such curve was filed as active; the % refers to the signal ratio; further: potency means the concentration at half of the fitted maximal effect)
# How it was run: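 Reporter line CRE-bla HEK 293T in dialyzed-FBS DMEM; cells preincubated 18 h, treated 3 h with compound plus NKH477 (0.25 uM final); LiveBLAzer FRET, 2 h RT.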
# [7] = target: Beta-2 adrenergic receptor (Homo sapiens) (UniProt P07550); assay: Adrenergic beta2 receptor (ADRB2) small molecule antagonists, cell-based qHTS assay (AID 1963592); further: nearly all actives have a fitted effect of over 50% in size; further: potency means the concentration at half of the fitted maximal effect
# How it was run: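 Assay format: CHO-ADRB2 cells, 18-20hr seeding at 37C/5% CO2, then compound plus 1nM isoproterenol agonist mix for 0.5hr RT. Homogeneous time-resolved fluorescence cAMP detection after 1hr, expressed as 665/615 nm ratio.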
# [8] = target: Beta-2 adrenergic receptor (Homo sapiens) (UniProt P07550); assay: Adrenergic beta2 receptor (ADRB2) small molecule agonists, cell-based qHTS assay (AID 1963593);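 further: CHO cells stably overexpressing human ADRB2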
# How it was run: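 CHO cells stably over-expressing ADRB2 were plated overnight at 37C, then dosed with compounds plus a stimulation mix containing 100uM IBMX and 25uM Ro-20-1724 for 0.5hr at room temperature. cAMP was measured by HTRF competition, 1hr.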
# [9] = target: D(2) dopamine receptor (Homo sapiens) (UniProt P14416); assay: Dopamine D2 receptor (DRD2) small molecule agonists, cell-based qHTS assay (AID 1963594); further: nearly all actives have a fitted effect of over 35% in size
# How it was run: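 HEK293 cells stably expressing human DRD2, pre-treated with PDE inhibitor Ro20-1724 (0.1 mM final) and compound 10 min at room temperature, then stimulated with NKH477 (200nM […]) for 30 min. cAMP read by HTRF (665/620 nm).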
# [10] = target: D(2) dopamine receptor (Homo sapiens) (UniProt P14416); assay: Dopamine D2 receptor (DRD2) small molecule antagonists, cell-based qHTS assay (AID 1963595; active means well fitted inhibition curve with a large enough effect in the signal ratio in the repeat runs, with a control signal flat; the % refers to the signal ratio)
# How it was run: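 Stable D2 receptor HEK293 line, 24 h after seeding. Compound preincubated 10 min, then quinpirole (12 nM) with forskolin analogue NKH477 (200 nM), 30 min, room temperature. Detection by time-resolved FRET of cAMP.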
# [11] = p53 small molecule agonists, cell-based qHTS assay with human liver microsomes (AID 1963577);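 further: p53 response element beta-lactamase reporter cells with liver microsomes plus NADPH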
# How it was run: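 Reporter activation was measured by LiveBLAzer fluorescence intensity in p53RE-bla cells, which had been exposed to compounds for 16 h at 37 C alongside 0.5 mg/mL human liver microsomes and 0.5 mg/mL NADPH (final concentrations).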
# [12] = p53 small molecule agonists, cell-based qHTS assay with rat liver microsomes (AID 1963578)
# How it was run: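 Compound in DMSO added to p53RE-bla cells 5 h post-plating; rat microsomes/NADPH 0.5 mg/mL final; 16 h, 37 C; LiveBLAzer 2 h RT.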
# [13] = p53 small molecule agonists, cell-based qHTS assay: qHTS cell viability counter screen (AID 1963581); further: nearly all actives have a fitted effect of over 45% in size; further: potency means the concentration at half of the fitted maximal effect
# How it was run: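 qHTS counter screen: 16 h compound exposure at 37 C of p53RE-bla HCT-116 cells (4,000 per well, seeded 5 h prior), cell viability by ATP luminescence.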
# [14] = p53 small molecule agonists, cell-based qHTS assay (AID 1963582; active means well fitted activation curve with a large enough effect in the signal ratio in the repeat runs, not every such curve was filed as active; the % refers to the signal ratio)
# How it was run: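 Measured: fluorescence from cleaved LiveBLAzer substrate. System: p53RE-bla cells, 16 h compound treatment at 37 C, 2 h substrate step at room temperature.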
# [15] = target: 5-hydroxytryptamine receptor 2A (Homo sapiens) (UniProt P28223); assay: 5-hydroxytryptamine receptor 2A (HTR2A) small molecule antagonists, cell-based qHTS assay (AID 1963586); further: nearly all actives have a fitted effect of over 45% in size; further: potency means the concentration at half of the fitted maximal effect
# How it was run: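 CHO cells stably expressing human HTR2A were plated for 18 h at 37 C, then loaded with calcium dye for 1 h. Compounds were preincubated 5 min at room temperature before DOI (4 nM solution) was added. Kinetic fluorescence was read for 3 min.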
# [16] = target: 5-hydroxytryptamine receptor 2A (Homo sapiens) (UniProt P28223); assay: 5-hydroxytryptamine receptor 2A (HTR2A) small molecule agonists, cell-based qHTS assay (AID 1963587); further: nearly all actives have a fitted effect of over 30% in size; further: potency means the concentration at half of the fitted maximal effect
# How it was run: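 CHO cells stably expressing human HTR2A, plated 18 h, loaded with calcium dye 1 h at 37 C. Agonist mode: compounds added and intracellular calcium fluorescence recorded kinetically for 2 min at 1 sec intervals.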
# [17] = target: Muscarinic acetylcholine receptor M1 (Homo sapiens) (UniProt P11229); assay: Cholinergic receptor muscarinic 1 (CHRM1) small molecule agonists, cell-based qHTS assay (AID 1963589); further: nearly all actives have a fitted effect of over 35% in size; further: potency means the concentration at half of the fitted maximal effect
# How it was run: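 Kinetic fluorescence (1 s intervals) of calcium-sensitive dye in human M1 CHO cells after compound addition; cells pre-incubated 18 h at 37 C/5% CO2 and dye-loaded 1 h.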
# [18] = cAMP Responsive Elements (CRE) small molecule agonists, cell-based qHTS assay (AID 1963590); further: potency means the concentration at half of the fitted maximal effect
# How it was run: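 Test agents in DMSO were incubated 3 h at 37 C/5% CO2 with CRE-bla HEK 293T cells seeded 18 h earlier; LiveBLAzer B/G FRET substrate was added and read after 2 h at room temperature.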
# [19] = G protein-coupled receptor (GPCR) small molecule agonists, calcium flux assay: HEK293 wild type cell line counter screen (AID 1920065); further: potency means the concentration at half of the fitted maximal effect
# How it was run: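 Following 18 h incubation at 37 C/5% CO2, plates got calcium dye for 1 h; compounds, ATP or DMSO were then pinned in and fluorescence followed kinetically (480/540 nm).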
# [20] = target: Muscarinic acetylcholine receptor M1 (Homo sapiens) (UniProt P11229); assay: Cholinergic receptor muscarinic 1 (CHRM1) small molecule antagonists, cell-based qHTS assay (AID 1963588); further: nearly all actives have a fitted effect of over 40% in size; further: potency means the concentration at half of the fitted maximal effect
# How it was run: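 Compounds were tested at 15 concentrations in three independent runs. Dye-loaded CHRM1-CHO cells were exposed 5 min at room temperature before stimulation by acetylcholine added at 50nM. Intracellular calcium was read kinetically on FDSS for 3 min.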
# Sequence of KiSS-1 receptor (Homo sapiens) (Q969F8 whole entry, looked up): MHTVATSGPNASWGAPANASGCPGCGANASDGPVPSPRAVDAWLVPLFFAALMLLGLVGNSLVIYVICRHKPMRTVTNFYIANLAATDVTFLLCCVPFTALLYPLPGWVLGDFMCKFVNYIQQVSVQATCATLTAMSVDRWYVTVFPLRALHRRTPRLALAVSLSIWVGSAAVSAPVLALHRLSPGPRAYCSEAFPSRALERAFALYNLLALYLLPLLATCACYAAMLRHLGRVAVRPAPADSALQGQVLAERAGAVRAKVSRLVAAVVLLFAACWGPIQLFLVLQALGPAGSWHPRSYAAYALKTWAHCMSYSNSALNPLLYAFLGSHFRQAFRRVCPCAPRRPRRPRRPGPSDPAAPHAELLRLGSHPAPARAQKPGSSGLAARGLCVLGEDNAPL
# Sequence of Gonadotropin-releasing hormone receptor (Homo sapiens) (P30968 whole entry, looked up): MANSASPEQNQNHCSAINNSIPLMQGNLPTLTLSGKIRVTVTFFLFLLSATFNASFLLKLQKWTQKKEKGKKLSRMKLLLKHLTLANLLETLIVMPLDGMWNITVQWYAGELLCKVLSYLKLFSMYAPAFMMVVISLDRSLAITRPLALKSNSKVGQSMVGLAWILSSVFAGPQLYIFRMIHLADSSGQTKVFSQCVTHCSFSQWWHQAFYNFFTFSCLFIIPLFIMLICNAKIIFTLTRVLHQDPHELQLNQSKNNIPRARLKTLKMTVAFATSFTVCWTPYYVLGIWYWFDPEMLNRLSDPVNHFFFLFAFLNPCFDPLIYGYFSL
# Sequence of D(2) dopamine receptor (Homo sapiens) (P14416 whole entry, looked up): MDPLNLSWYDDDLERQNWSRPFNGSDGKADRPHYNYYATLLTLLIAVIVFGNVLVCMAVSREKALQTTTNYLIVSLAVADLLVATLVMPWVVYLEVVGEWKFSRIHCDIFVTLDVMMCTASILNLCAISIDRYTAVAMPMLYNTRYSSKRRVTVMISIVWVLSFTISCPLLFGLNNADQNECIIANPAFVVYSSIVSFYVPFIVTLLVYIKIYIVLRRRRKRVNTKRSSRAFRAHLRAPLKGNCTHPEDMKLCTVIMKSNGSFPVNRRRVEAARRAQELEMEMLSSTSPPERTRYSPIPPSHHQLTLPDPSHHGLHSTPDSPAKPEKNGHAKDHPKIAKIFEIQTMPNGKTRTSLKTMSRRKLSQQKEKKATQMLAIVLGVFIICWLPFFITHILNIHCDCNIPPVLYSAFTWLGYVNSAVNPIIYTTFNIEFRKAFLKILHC
# Sequence of Muscarinic acetylcholine receptor M1 (Homo sapiens) (P11229 whole entry, looked up): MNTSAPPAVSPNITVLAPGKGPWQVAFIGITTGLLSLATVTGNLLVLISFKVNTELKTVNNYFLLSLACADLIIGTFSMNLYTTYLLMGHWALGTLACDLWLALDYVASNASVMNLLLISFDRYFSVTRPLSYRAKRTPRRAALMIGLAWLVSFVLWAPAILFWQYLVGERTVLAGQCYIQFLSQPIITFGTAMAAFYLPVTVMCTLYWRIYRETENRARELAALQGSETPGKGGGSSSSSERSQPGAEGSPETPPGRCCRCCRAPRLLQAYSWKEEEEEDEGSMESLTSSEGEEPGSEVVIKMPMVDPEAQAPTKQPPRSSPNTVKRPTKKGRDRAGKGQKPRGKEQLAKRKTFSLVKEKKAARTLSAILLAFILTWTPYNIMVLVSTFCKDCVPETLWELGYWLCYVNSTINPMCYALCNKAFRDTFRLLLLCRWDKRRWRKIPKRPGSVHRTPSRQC
# Sequence of Beta-2 adrenergic receptor (Homo sapiens) (P07550 whole entry, looked up): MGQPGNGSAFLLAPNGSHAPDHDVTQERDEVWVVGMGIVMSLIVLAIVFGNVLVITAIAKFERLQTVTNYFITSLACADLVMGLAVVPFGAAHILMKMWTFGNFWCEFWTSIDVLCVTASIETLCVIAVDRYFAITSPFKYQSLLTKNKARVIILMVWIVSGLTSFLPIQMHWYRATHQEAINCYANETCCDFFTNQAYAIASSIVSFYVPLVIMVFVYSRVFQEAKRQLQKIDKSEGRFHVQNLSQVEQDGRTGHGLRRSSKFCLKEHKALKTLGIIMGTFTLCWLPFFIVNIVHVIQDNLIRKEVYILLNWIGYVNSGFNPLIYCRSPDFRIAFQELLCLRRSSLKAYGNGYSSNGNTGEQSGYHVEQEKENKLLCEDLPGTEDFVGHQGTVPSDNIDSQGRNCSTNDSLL
# Sequence of 5-hydroxytryptamine receptor 2A (Homo sapiens) (P28223 whole entry, looked up): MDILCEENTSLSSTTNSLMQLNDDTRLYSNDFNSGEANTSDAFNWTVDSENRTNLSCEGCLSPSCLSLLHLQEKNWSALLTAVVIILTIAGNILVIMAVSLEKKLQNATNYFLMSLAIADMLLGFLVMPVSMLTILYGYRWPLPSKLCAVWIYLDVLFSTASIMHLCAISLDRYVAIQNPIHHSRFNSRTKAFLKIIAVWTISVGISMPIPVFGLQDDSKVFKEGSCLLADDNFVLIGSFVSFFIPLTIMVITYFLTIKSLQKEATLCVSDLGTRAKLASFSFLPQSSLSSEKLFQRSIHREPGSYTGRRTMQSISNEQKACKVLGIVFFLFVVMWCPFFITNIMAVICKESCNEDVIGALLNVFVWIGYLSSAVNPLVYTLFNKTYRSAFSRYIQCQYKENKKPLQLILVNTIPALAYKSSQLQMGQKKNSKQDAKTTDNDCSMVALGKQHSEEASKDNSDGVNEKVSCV
SMILES,Potency [1],Potency [2],Potency [3],Potency [4],Potency [5],Potency [6],Potency [7],Potency [8],Potency [9],Potency [10],Potency [11],Potency [12],Potency [13],Potency [14],Potency [15],Potency [16],Potency [17],Potency [18],Potency [19],Potency [20]
COC1=C(OC)C(=O)C(CCCCCCCCCCO)=C(C)C1=O,10.6 µM (active),inactive,inactive,inactive,inactive,inactive,inactive,inactive,inactive,inactive,–,–,–,–,–,–,–,–,–,–
CN(C)[C@@H](CCOc1cccc2ccccc12)c1ccccc1,inactive,inactive,–,–,inactive,–,–,–,inactive,inactive,inactive,inactive,inactive,inactive,3.26 µM (active),10.7 µM (active),inactive,inactive,–,–
CCOC(=O)OCC,inactive,inactive,–,inactive,inactive,inactive,–,–,inactive,inactive,–,–,inactive,–,inactive,inactive,inactive,inactive,inactive,inactive
Cc1ccc(N=Nc2c(O)c(C(=O)O)cc3ccccc23)c(S(=O)(=O)O)c1,inactive,inactive,–,inactive,inactive,inactive,inactive,inactive,inactive,inactive,inactive,inactive,inactive,–,inactive,inactive,inactive,–,inactive,inactive
CCCC(=O)O[C@]1(C(=O)CCl)[C@@H](C)C[C@H]2[C@@H]3CCC4=CC(=O)C=C[C@]4(C)[C@@]3(F)C(=O)C[C@@]21C,inactive,inactive,–,inactive,inactive,–,inactive,inactive,–,inactive,inactive,inactive,–,inactive,inactive,inactive,inactive,–,inactive,inactive
COc1ccccc1OCCNCC(O)COc1cccc2[nH]c3ccccc3c12 (stereo not drawn),inactive,inactive,–,inactive,inactive,inactive,–,–,–,–,inactive,inactive,inactive,inactive,–,–,–,–,inactive,–
CCO[Si](CCCS)(OCC)OCC,inactive,inactive,–,–,inactive,inactive,inactive,inactive,inactive,inactive,–,inactive,inactive,inactive,inactive,inactive,inactive,inactive,inactive,inactive
CCO[C@@H]1O[C@H](C(COCc2ccccc2)OCc2ccccc2)[C@H](OCc2ccccc2)[C@H]1O (stereo partly drawn),inactive,inactive,–,inactive,inactive,inactive,inactive,–,inactive,inactive,–,–,inactive,–,inactive,–,inactive,inactive,inactive,inactive
O=C(c1ccc(F)cc1)C1CCN(CCn2c(=S)[nH]c3ccccc3c2=O)CC1,23.7 µM (active),–,inactive,inactive,inactive,–,29.8 µM (active),–,inactive,–,inactive,inactive,inactive,inactive,–,–,inactive,–,inactive,–
CCC(CN)=C(c1ccccc1)c1ccccc1,inactive,–,inactive,–,inactive,–,inactive,–,inactive,inactive,inactive,inactive,inactive,inactive,inactive,23.9 µM (active),inactive,–,inactive,–
CCC(=O)C1CC(C(C)C)CC=C1C (stereo not drawn),inactive,–,inactive,inactive,inactive,inactive,inactive,–,inactive,inactive,–,–,inactive,–,inactive,inactive,inactive,inactive,inactive,inactive
CCCCCCCCCCCCCOS(=O)(=O)O,inactive,–,inactive,–,inactive,inactive,inactive,–,inactive,inactive,inactive,inactive,inactive,inactive,–,–,inactive,–,inactive,inactive
CCCC(=O)OC[C@@H](OC(=O)CCC)[C@@H](OC(=O)CCC)[C@H](Cn1c2nc(=O)[nH]c(=O)c-2nc2cc(C)c(C)cc21)OC(=O)CCC,inactive,–,16.9 µM (active),inactive,inactive,–,inactive,–,inactive,inactive,inactive,–,inactive,–,inactive,23.9 µM (active),19 µM (active),–,15.1 µM (active),inactive
C1CCC(C(CC2CCCCN2)C2CCCCC2)CC1 (stereo not drawn),inactive,–,inactive,inactive,inactive,29.8 µM (active),–,–,inactive,–,inactive,inactive,–,inactive,–,–,–,–,inactive,–
COC(=O)c1nc(Cl)c(Cl)nc1N,5.96 µM (active),–,inactive,–,–,–,inactive,–,inactive,inactive,inactive,–,–,–,inactive,inactive,inactive,–,inactive,inactive
CCC(C(=O)NC(=O)NC(C)=O)c1ccccc1 (stereo not drawn),inactive,–,inactive,inactive,inactive,inactive,inactive,inactive,inactive,inactive,–,–,inactive,–,–,inactive,inactive,inactive,inactive,inactive
CCc1cc2cc(OC)c(OC)cc2c(Cc2ccccc2)n1,inactive,–,inactive,–,inactive,inactive,inactive,inactive,–,inactive,–,inactive,–,inactive,–,–,inactive,11.9 µM (active),inactive,inactive
CCOC(=O)COc1ccc2c(c1)CC(NCC(O)c1cccc(Cl)c1)CC2 (stereo not drawn),inactive,–,inactive,inactive,–,–,–,inactive,–,–,inactive,inactive,inactive,–,inactive,31.2 µM (active),inactive,–,inactive,–
CO[C@H]1C=CO[C@@]2(C)Oc3c(C)c(O)c4c(O)c(c5c(c4c3C2=O)=NC2(CCN(CC(C)C)CC2)N=5)NC(=O)/C(C)=C\C=C/[C@H](C)[C@H](O)[C@@H](C)[C@@H](O)[C@@H](C)[C@H](OC(C)=O)[C@@H]1C,inactive,–,inactive,inactive,inactive,–,inactive,–,–,–,inactive,inactive,–,–,–,–,–,–,inactive,–
NC(N)=NN=C(/C=C/c1ccc([N+](=O)[O-])o1)/C=C/c1ccc([N+](=O)[O-])o1,6.68 µM (active),–,inactive,–,inactive,29.8 µM (active),inactive,–,inactive,inactive,–,–,17.8 µM (active),–,inactive,inactive,inactive,–,inactive,inactive
Cc1cccc(Br)c1,24.5 µM (active),–,inactive,20.6 µM (active),inactive,–,inactive,inactive,inactive,inactive,inactive,–,–,–,inactive,inactive,inactive,–,inactive,–
CCCCC(=O)O[C@]1(C(=O)CO)[C@@H](C)C[C@H]2[C@@H]3CCC4=CC(=O)C=C[C@]4(C)[C@@]3(F)[C@@H](O)C[C@@]21C,inactive,–,inactive,–,inactive,–,–,–,inactive,inactive,inactive,inactive,inactive,inactive,inactive,–,inactive,–,–,inactive
CN1CCN(CCC(=O)N2c3ccccc3Sc3ccc(C(F)(F)F)cc32)CC1,inactive,–,inactive,–,inactive,–,29.8 µM (active),–,inactive,inactive,inactive,inactive,–,–,4.1 µM (active),–,inactive,–,–,0.146 µM (active)
Oc1ccc(-c2ccccc2)c(Cl)c1,54.5 µM (active),–,inactive,–,–,–,inactive,inactive,inactive,inactive,inactive,–,inactive,inactive,–,–,inactive,–,inactive,inactive
